Screens from PubChem.
PP1 inh: blocks human PP1-alpha phosphatase, a PP5 counter-screen. inhibition, % at 6.7 µM. P62136. hit rate 0.9% among 320,000. purified PP1alpha, OMFP fluorescence. AID 2235;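 active = inhibition above the mean inhibition of all tested compounds plus 3 SD, computed separately for each screening campaign, cut at about 15% in these data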
PREPL inh: human PREPL enzyme inhibition; Q4J6C6; recombinant PREPL, fluorescence polarization activity-based probe; inhibition, % at 5.96 µM; hit rate 0.68% among 320,000; AID 2751; in the data active = inhibition above about 43%;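 note: 0% = enzyme with DMSO and 100% = wells lacking enzyme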
NadD block: NadD (S. aureus) enzyme inhibition. purified NadD enzyme, colorimetric absorbance read-out. inhibition, % at 20 µM. hit rate 0.78% among 360,000. AID 602399; in the data active = inhibition above about 26%
PP5 inh: inhibitors of human protein phosphatase 5 (PP5); purified PP5c, OMFP substrate fluorescence; AID 1987; inhibition, % at 6.7 µM; hit rate 0.18% among 320,000;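 active = inhibition above the campaign's mean inhibition across all tested compounds plus 3 SD, cut at about 9.5% in these data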;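 note: 0% = DMSO only and 100% = 100 µM cantharidin control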
Rpn11 block: inhibitors of human proteasome Rpn11 | O00487 | human 26S proteasome, Ub4-pepOG fluorescence polarization; 20S core pre-blocked with epoxomicin | inhibition, % at 20 µM | hit rate 0.59% among 360,000;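 active = inhibition at 20 µM, scaled to each plate's controls, above about 33%, limit read from the data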
Target sequence (O00487 whole entry, looked up): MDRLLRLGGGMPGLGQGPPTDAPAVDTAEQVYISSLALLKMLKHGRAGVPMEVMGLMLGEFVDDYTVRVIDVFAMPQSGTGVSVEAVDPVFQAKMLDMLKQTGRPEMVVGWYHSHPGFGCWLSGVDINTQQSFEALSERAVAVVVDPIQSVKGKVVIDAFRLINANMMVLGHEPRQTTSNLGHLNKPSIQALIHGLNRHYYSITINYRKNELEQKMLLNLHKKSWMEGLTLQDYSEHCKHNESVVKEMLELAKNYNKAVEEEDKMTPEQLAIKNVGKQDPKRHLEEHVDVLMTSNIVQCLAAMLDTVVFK
Rpn11 inh conf: confirmation of human proteasome Rpn11 inhibitors; shares compounds with Rpn11 block; purified human 26S proteasome, Ub4-pepOG fluorescence polarization; proteasome pretreated with epoxomicin; inhibition, % at 20 µM; hit rate 29% among 1,900; AID 602318
MMP-2 counter: counter-screen for RPN11 inhibitors: inhibition of human MMP-2. shares compounds with Rpn11 block. recombinant MMP-2, FRET peptide cleavage fluorescence. inhibition, % at 20 µM. hit rate 4% among 1,900. AID 602330;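 note: human MMP-2 activated beforehand with APMA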
Thrombin inh: counter-screen for RPN11 inhibitors: inhibition of bovine thrombin | inhibition, % at 20 µM | bovine thrombin cleavage of Ub4-pepOG, fluorescence polarization | shares compounds with Rpn11 block | hit rate 13% among 1,900;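 active = mean inhibition at least 40% at 20 µM, or signal 3 deviations below plate average, so some actives read negative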;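 note: plate controls were thrombin with DMSO for no effect and buffer wells lacking thrombin for full effect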
The depositor's hits bear a star; nt = not tested or not shown; + = active, no number. Hits are enriched below; roughly 2.4% of the tested compounds scored in any of these assays. Cut-off read from the data, not from the text of the source, unless noted: active = inhibition above about 40%; inactive = the rest.

SMILES	PP1 inh	PREPL inh	NadD block	PP5 inh	Rpn11 block	Rpn11 inh conf	MMP-2 counter	Thrombin inh
CCc1ccc(C(=O)COC(=O)c2ccc(-c3nnc(-c4ccccc4)o3)cc2)cc1	-2.6	2.9	0.5	-2.8	44.3*	8.0	5.4	-12.5
CCOC(=O)c1sc(NC(=O)/C=C/c2c(F)cccc2Cl)nc1C	-1.3	9.1	-3.8	3.4	48.1*	0.4	11.8	8.2
CCCCC(CC)CNC(=O)C(=O)c1ccccc1NC(C)=O (stereo not drawn)	-0.9	3.0	0.2	0.6	40.8*	-12.3	-48.6	-20.6
O=C(COc1ccc(/C=N/NC(=O)c2cc3ccccc3o2)cc1Cl)Nc1ccccc1	2.5	-6.5	-1.9	3.4	+	0.0	-62.5	-12.3
COc1ccc(N=NC2=C(O)CC(C)(C)CC2=O)c(OC)c1	-1.7	0.1	-6.7	3.7	94.1*	88.4*	-8.3	68.8*
C[C@@H]1CN([C@@H](C)CO)C(=O)c2cc(Br)cnc2O[C@H]1CN(C)C(=O)CN1CCOCC1	nt	nt	-2.4	nt	0.4	nt	nt	nt
CCc1ccc2[nH]c(=O)c(C(c3nnnn3CC3CCCO3)N3CCN4CCCC4C3)cc2c1 (stereo not drawn)	0.3	17.0	-2.4	-1.2	51.2*	18.2	10.9	5.5
COc1ccc(NC(=O)c2nc(S(=O)(=O)Cc3cccc(C)c3)ncc2Cl)c(OC)c1	0.8	15.8	3.6	1.1	40.8*	27.1	-34.6	-8.7
Cc1ccnc(N2CCC(C(=O)NNC(=O)COc3cccc4ccccc34)CC2)n1	-4.3	2.4	-3.0	0.4	-8.4	nt	nt	nt
C[C@H](CO)N1C[C@H](C)[C@@H](CN(C)C(=O)Nc2cccc(F)c2)Oc2ncc(Br)cc2C1=O	nt	nt	1.9	nt	78.8*	8.1	-19.7	-0.1
CC(C)(C)NC(=O)COc1coc(CN2CCN(Cc3ccccc3)CC2)cc1=O	-1.0	-3.3	0.6	0.1	-2.1	nt	nt	nt
Cc1ccc(NC(=O)C2CCN(S(=O)(=O)c3ccc4c(c3)NC(=O)C(C)S4)CC2)cc1Cl (stereo not drawn)	5.2	14.8	20.1	5.7	41.6*	44.5*	0.7	34.9
COc1nc(N)c(S(=O)(=O)c2ccccc2)cc1C#N	1.0	4.7	-8.8	1.5	54.1*	13.0	-38.9	-10.8
COc1cccc(C2CC(c3cccs3)=NN2C(=O)CSc2nc3ccccc3s2)c1OC (stereo not drawn)	5.3	-4.5	5.1	1.3	2.9	nt	nt	nt
O=C(CNc1ccc(F)cc1)N/N=C1\CCc2ccccc21	5.1	11.1	3.0	5.9	-7.1	nt	nt	nt
O=C(Cc1c(F)cccc1Cl)Nc1ccccc1-c1ccccc1	-3.2	-0.5	-8.3	2.0	-1.7	nt	nt	nt
CC1CCN(c2ccc3c(c2)S(=O)(=O)c2cccc(C(=O)NC4CCCCC4)c2C3=O)CC1	5.0	-6.4	22.4	0.8	88.2*	43.7*	-28.1	31.4
CC[C@]12C(=O)N(C)C[C@H]([C@@H]3C(=O)N(Cc4ccccc4)C(=O)[C@@H]31)N2C(=O)c1ccc(F)cc1	nt	nt	1.5	nt	-8.7	nt	nt	nt
O=C(Nc1ccc(N2CCN(C(=O)c3cccs3)CC2)cc1)c1ccc(F)cc1	0.6	13.0	-3.0	0.4	-0.6	nt	nt	nt
COc1ccc(N2CCN(c3ncnc4scc(-c5ccc(C)cc5)c34)CC2)cc1	5.4	23.1	5.8	1.4	8.8	nt	nt	nt
Cc1cccc(NC(=O)c2nc[nH]c2C(=O)N[C@@H](CC(C)C)C(=O)OC(C)(C)C)c1	8.0	3.0	-0.1	2.6	2.9	nt	nt	nt
CCCCC(=O)Nc1cc(Cl)ccc1C(=O)O	-4.7	6.1	-1.7	-1.8	-1.4	nt	nt	nt
Cc1cc(C(F)(F)F)c2c(n1)sc1c(O)cc(=O)[nH]c12	-3.2	12.6	6.9	0.8	-2.8	nt	nt	nt
NC(=S)N=Nc1c(O)cc(O)c2[nH]c(=O)ccc12	nt	nt	18.3	nt	-13.1	nt	nt	nt
Cc1nc2ccc(NC(=O)c3ccc(Cl)c(S(=O)(=O)N(C)c4ccccc4)c3)cc2s1	2.3	-25.1	4.6	3.5	81.1*	60.7*	-15.2	52.4*
Cc1cccc(CNC(=O)c2ccccc2N)c1	-2.9	2.7	-0.2	-1.9	197.8*	-6.8	-5.0	-7.4
CSc1nc2nccc(-c3ccc(Cl)cc3)n2n1	-1.5	0.9	0.1	-1.3	82.7*	36.1	65.6*	-9.7
